Experimental data: PubChem BioAssay AID1851 (National Center for Advancing Translational Sciences (NCATS), 2009)
Out of some 16,000 compounds screened, about 4,000 (25%) were called active. About 26% were inconclusive and are not listed. Calls follow the shape of the dose curve; as a rule, active = well fitted curve in the direction sought with a large enough effect; inconclusive = small, poorly fitted or top-dose-only effect, or effect the other way; inactive = no such curve, though single readings can be large or run the other way. Not all results are given here.

target: Cytochrome P450 2C9 (Homo sapiens) (UniProt P11712); test: Cytochrome panel assay with activity outcomes; conditions: recombinant CYP, pro-luciferin dealkylation, luminescence, p450-cyp2c9; series mostly up to 57.1 µM
Sequence (P11712 whole entry, looked up): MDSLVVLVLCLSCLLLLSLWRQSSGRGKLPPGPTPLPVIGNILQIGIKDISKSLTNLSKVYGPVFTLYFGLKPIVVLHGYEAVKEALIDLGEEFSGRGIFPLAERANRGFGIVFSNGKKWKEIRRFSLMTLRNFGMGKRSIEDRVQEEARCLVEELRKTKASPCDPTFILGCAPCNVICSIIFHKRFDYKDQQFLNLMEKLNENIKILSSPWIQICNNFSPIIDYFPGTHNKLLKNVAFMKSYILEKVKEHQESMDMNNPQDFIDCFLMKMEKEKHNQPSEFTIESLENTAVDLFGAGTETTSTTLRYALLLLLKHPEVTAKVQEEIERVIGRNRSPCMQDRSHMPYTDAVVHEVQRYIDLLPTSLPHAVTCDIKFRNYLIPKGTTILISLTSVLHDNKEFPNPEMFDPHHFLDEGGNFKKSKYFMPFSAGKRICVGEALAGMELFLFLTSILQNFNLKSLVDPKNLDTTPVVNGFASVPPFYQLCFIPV
% is scaled to controls: 0 for no effect and ±100 for the full control effect.

AC50, active:
O=C(NCc1cccnc1)/C(=C/c1ccc(-c2cccc(Cl)c2)o1)S(=O)(=O)c1ccccc1 6.31 µM
COc1cccc([C@H]2Oc3ccc(OC)cc3/C(=N\O[C@@H](C)c3cn([C@H](CO)Cc4ccccc4)nn3)[C@@H]2O)c1 1.58 µM
CS(=O)(=O)N1CCC2(CCCN(c3ccncc3)C2)CC1 0.0794 µM
COc1ccc(Nc2nnc(-c3ccc(N4CCOCC4)c([N+](=O)[O-])c3)c3ccccc23)cc1 3.16 µM
Cc1cc([N+](=O)[O-])ccc1-c1ccc(C2Nc3ccccc3C(=O)N2O)o1 (stereo not drawn) 2.82 µM
O=C(c1cnccn1)N1CCC[C@@]2(CCN(Cc3ccncc3)C2)C1 10 µM
Cc1ccc(NC(=O)Nc2ncccc2C)cc1 28.2 µM
CC(C)(C)NS(=O)(=O)c1ccc(NC(=O)c2cc(-c3ccccc3)nc3ccccc23)cc1 6.31 µM
N/C(=N\OC(=O)c1cc(-c2ccccc2)nc2ccccc12)c1ccc(Cl)cc1 3.98 µM
O=C1CC(NCCC2=CCCCC2)C(=O)N1c1cccc(Cl)c1Cl (stereo not drawn) 14.1 µM
CCOc1ccccc1Nc1nc(-c2sc(NC(=O)c3ccccc3)nc2C)cs1 2.51 µM
Clc1ncccc1-c1nc2ccccc2n1Cc1ccccc1 15.8 µM
COC(=O)[C@@]1(Cc2ccc(F)cc2)[C@H]2c3cc(C(=O)N(C)C)n(Cc4c(CO)[nH]cc(C)c4=O)c3C[C@H]2CN1C(=O)c1ccccc1 10 µM
O=C(N/N=C/c1cccc(OCc2ccccc2)c1)c1cccs1 2.51 µM
COc1cc(/C=C(\C#N)C(=O)c2ccc(O)c(O)c2)cc(I)c1O 0.501 µM
COc1ccc(-c2cc(C(F)F)nc(-n3nc(C)cc3C)n2)cc1 28.2 µM
Cc1c(C=O)c2ccccn2c1C(=O)c1ccncc1 7.94 µM
COc1cc2ccccc2cc1C(=O)Nc1ccc(S(=O)(=O)Nc2cc(C)on2)cc1 12.6 µM
C/C(=N\NC(=O)c1ccncc1)c1ccc2ccccc2c1O 0.1 µM
CCC/C=C(\CCC)C(NS(=O)(=O)c1ccc(Cl)cc1)c1ccc(C(=O)OC)cc1 (stereo not drawn) 3.16 µM
COc1ccc(OC)c(NC(=O)CC(Cc2ccccc2OC)C(=O)O)c1 (stereo not drawn) 2.24 µM

AC50, inactive:
COc1ccc(NC(=O)CN(C)S(=O)(=O)c2ccc(Cl)cc2)c([N+](=O)[O-])c1
CC[N+](CC)(CC)CC
Cc1nc2nc[nH]n2c(=O)c1NC(=O)CC12CC3CC(CC(C3)C1)C2
Cc1sc(N)c(C(=O)c2cccc(C(F)(F)F)c2)c1C
Cc1cc(C)c(S(=O)(=O)Nc2cccc(C(F)(F)F)c2)c(C)c1
CCOc1ccc(C(F)(F)F)cc1NC(=O)c1ccc(OC)c([N+](=O)[O-])c1
CCn1cc(C(=O)O)c(=O)c2cc(F)c(N3CCN[C@@H](C)C3)c(F)c21
Nc1nc2c(ncn2COC(CO)CO)c(=O)[nH]1
CCC(=O)O[C@@]1(C(=O)SCF)[C@@H](C)C[C@H]2[C@@H]3C[C@@H](F)C4=CC(=O)C=C[C@@]4(C)[C@]3(F)[C@@H](O)C[C@]21C
COCC(=O)N1CCC2(CC1)CCN(C(=O)Nc1ccc(OC)cc1)CC2
CC(C)NC(=O)N1CCC2(CC1)CCN(C(=O)c1ccco1)CC2
NC(=O)C1(N2CCCCC2)CCN(C(=S)Nc2ccc(Cl)cc2)CC1
CN(c1ccc(C(=O)NC2CC3CCC2C3)cc1)S(C)(=O)=O (stereo not drawn)
O=C(Nc1cc2ccccc2oc1=O)C1CCCCC1
Cc1cc(C)cc(NC(=O)C/C(N)=N/O)c1
Clc1ccc2oc(-c3cccnc3)nc2c1
CCOC(=O)N1CCN(C(=O)c2ccc(NC(C)=O)cc2)CC1
Cc1cc(C)nc(NC(=O)CCCC(=O)O)c1
CN1CCC2(CC1)CCN(C(=O)c1cc(C(F)(F)F)cc(C(F)(F)F)c1)CC2
COC(=O)N1CCC[C@@]2(CCN(c3ncccn3)C2)C1
c1ccc2cc(C3=NCCN3)ncc2c1
CS(=O)(=O)N1CCC[C@@]2(CCN(C(=O)Nc3ccccc3)C2)C1
Cc1ccc2c(c1)N(CC(=O)NCc1cccs1)C(=O)C(C)O2 (stereo not drawn)
CCOC(=O)C1CCCN(C(=O)/C=C/c2cccc([N+](=O)[O-])c2)C1 (stereo not drawn)
CCN(CC)C(=O)CSc1nnc(CNc2ccc(F)cc2)o1
O=C1Nc2ccccc2C(O)(C(=O)NCc2ccc3c(c2)OCO3)N1c1ccc(Cl)c(Cl)c1 (stereo not drawn)

activity, negative = inhibition, inactive:
CCOC(=O)CCN1C(=O)[C@H]2[C@H]3[C@H](O)[C@H](O)C/C(=N/OC/C=C(\C)CCC=C(C)C)[C@@H]3CC[C@@H]2C1=O 7.78% [at 11.4 µM]
O=C(O)C[C@H]1OCC=C2C[N@@+]3([O-])CC[C@]45c6ccccc6N[C@@H]4[C@@H]1[C@H]2C[C@H]53 5.86% [at 11.4 µM]
Nc1nc(N)[n+]([O-])c(N)c1NCO 6.07% [at 11.4 µM]
CCCCNc1c(C(=O)OCC)c(C)nc2c1cnn2CC -25.5% [at 25.6 µM]
O=c1[nH]c(SCc2cccc([N+](=O)[O-])c2)nc2nc[nH]c12 4.13% [at 11.4 µM]
Cc1cc2c(nc1C)CCCN2C[C@@H](O)CN1CCN(C)CC1 29.4% [at 11.4 µM]
C[N+](C)(C)c1ncnc2c1ncn2[C@@H]1CCCCO1 8.84% [at 11.4 µM]
Clc1ccccc1-c1nc(NCc2cccnc2)c2ccccc2n1 -14.1% [at 2.29 µM]
O=C(NCc1cccnc1)[C@@H]1[C@@H](C(=O)O)[C@H]2CC[C@@H]1O2 -5.99% [at 11.4 µM]
CC(C)C(=O)C(C)(C)CCc1ccccn1 13.3% [at 11.4 µM]
OCCCNCc1ccccn1 9.34% [at 11.4 µM]
